The entries come from a sample that favours hits as a whole.
G9a inh: inhibitors of human histone lysine methyltransferase G9a; Potency, µM (doses to about 102 µM), for inactives: top-dose activity, negative = inhibition, actives largely listed as inhibitors; actives 8.8% (n = 350,000); G9a H3K9 monomethylation, AlphaScreen, 2 h; also: % is scaled to controls: 0 for no effect and ±100 for the full control effect; nearly all actives have a fitted effect of over 75% in size
Target sequence (Q96KQ7 913-1193 limits assumed): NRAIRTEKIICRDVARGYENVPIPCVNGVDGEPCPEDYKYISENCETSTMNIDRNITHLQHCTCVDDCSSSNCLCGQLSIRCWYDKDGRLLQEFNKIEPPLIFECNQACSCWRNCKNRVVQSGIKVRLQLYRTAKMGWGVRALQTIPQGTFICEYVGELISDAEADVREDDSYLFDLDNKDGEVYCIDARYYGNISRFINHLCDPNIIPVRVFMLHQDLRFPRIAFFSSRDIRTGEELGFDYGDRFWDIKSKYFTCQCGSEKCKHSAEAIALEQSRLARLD
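Compounds were preincubated with 20 nM G9a for 15 min, after which biotinylated H3K9 peptide (500 nM) and SAM (20 uM) started a 2 h room-temperature reaction. Monomethylated product was quantified by antibody-based AlphaScreen chemiluminescence.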
12-LOX inh: inhibitors of human 12S-lipoxygenase ALOX12. P18054. purified 12hLO, xylenol orange hydroperoxide absorbance. Potency, µM (titrated, usually from 108 µM), inactives show top-dose activity change, negative = inhibition, usual class: inhibitors. actives 1.1% (n = 580,000). AID 1671190; also: % is scaled to controls: 0 for no effect and ±100 for the full control effect
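Purified human 12hLO (150 nM final) in 25 mM Hepes, 0.01% Triton X-100, pH 7.0 was preincubated 15 min at room temperature with compound. Then 40 uM arachidonic acid was added, 30 min. Hydroperoxide was read by Fe-XO absorbance ratio 573/405 nm.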
VDR inhibitor: blocks the human vitamin D receptor. VDR-SRC2-3 peptide fluorescence polarization, 2 h. actives 0.93% (n = 400,000). P11473. Potency, µM, for the others: max response, negative = inhibition, hits mostly inhibitors; also: % is scaled to controls: 0 for no effect and ±100 for the full control effect
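Reagent solutions, kept cold and dark, are dispensed first; compounds are then pinned in at 23 nl, plates briefly spun, and incubated 2 h at ambient temperature. Inhibition of VDR–SRC2-3 peptide binding is read by fluorescence polarization.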
GRP78 ERSR act: ER stress response induction in glioma; U87-MG GRP78 promoter luciferase reporter, 16 h; Potency, µM, without a hit: at the top dose activation, most hits filed as activators; actives 0.02% (n = 420,000); also: series mostly up to about 76 µM; % of control where 0% means no effect; nearly all actives have a fitted effect of over 35% in size
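ERSR induction read as luciferase luminescence (Bright-Glo, 10 min at room temperature) in stably transfected human U87-MG glioma cells exposed to compounds for 16 h, using GRP78 as sensor.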
Sfp PPTase inh: blocks B. subtilis Sfp PPTase activity | Biochemical Sfp PPTase activity, qHTS | AID 1490 | Potency, µM, inactives show largest response in the series, negative = inhibition, most hits filed as inhibitors | Q9F4F7 | actives 3.5% (n = 310,000);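 also: the enzyme is Sfp with the accession as filed and its product quenches rhodamine fluorescence; 0% = enzyme reaction without inhibitor and -100% = no enzyme wells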
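After 15 min at room temperature with compound, 15 nM Sfp received 5 uM rhodamine-CoA plus 12.5 uM BHQ-2-ybbR (50 mM Hepes pH 7.6, 10 mM MgCl2). Rate came from the fluorescence difference over 30 min, ex 525/em 598 nm.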
* marks the source's active call; other numbers are inactive results; ? = inconclusive; · = no result given; [ ] = another dose, or the depositor's remark. Calls follow the shape of the dose curve; as a rule, active = well fitted curve in the direction sought with a large enough effect; inconclusive = small, poorly fitted or top-dose-only effect, or another doubt; inactive = no such curve, though single readings can be large; an effect the other way counts as inactive or inconclusive. Potency is read from the fitted curve at half-maximal effect.

SMILES	G9a inh	12-LOX inh	VDR inhibitor	GRP78 ERSR act	Sfp PPTase inh
C[C@]1(OC(=O)/C=C/c2ccccc2)C[C@@H](O)[C@]2(O)C=CO[C@@H](O[C@@H]3O[C@H](CO)[C@@H](O)[C@H](O)[C@H]3O)[C@@H]21	18µM*	-1%	2%	-1%	·
CCOc1cc(CNCc2ccccn2)cc(Cl)c1OCC	·	17%	-5%	2%	3%
CCCCn1cnc2c(sc3nc4c(cc32)CSC(C)(C)C4)c1=O	3%[59 µM]	5%	0%	0%	1%
CN(C(=O)COC(=O)C1CCN(S(=O)(=O)c2c(Cl)cccc2Cl)CC1)C1CCCCC1	40µM*	-15%	3%	-1%	·
O=S(=O)(NC1CC1)c1ccc(S(=O)(=O)N(Cc2ccccn2)C2CC2)cc1	71µM*	12%	-6%	1%	2%
Cc1cccc(C)c1-n1nnnc1C1(C)CCC(=O)N1c1ccc(N2CCOCC2)cc1 (configuration not stated)	·	11µM*	·	·	·
CC(=O)Nc1ccc(-c2nc(N3CCCC3)sc2C)cc1	·	5.6µM*	·	·	·
COc1ccc(C(C#N)=C2C=C(Cl)C(=NO)C=C2Cl)cc1	·	?	·	0%	·
COc1ccc2nc(SCC(=O)N3CCN(S(=O)(=O)c4ccc(C)cc4)C3)[nH]c2c1	·	-8%	·	·	·
COc1ccc(C(C(=O)NC2CCCCC2)N(Cc2ccco2)C(=O)c2ccccn2)c(OC)c1 (configuration not stated)	10µM*	?	-15%	-5%	12%
Cc1ccc(F)cc1NCC(=O)Nc1ccc(Br)cc1	?	-30%	8%	5%	10%
O=S(=O)(NC1CC1)c1ccc(S(=O)(=O)N(Cc2ccccn2)C2CCCC2)cc1	-6%[12.7 µM]	-10%	-10%	-2%	-12%
COc1ccc(N2Cc3cccc(C(=O)NCc4ccc(Cl)cc4)c3C2=O)cc1	·	-8%	·	·	·
CCn1c(C)cc(/C=C2/NC(=O)N(Cc3ccccc3F)C2=O)c1C	-21%	?	-7%	2%	6%
N#Cc1ccc(C(=O)NC2CCSc3ccccc32)cc1 (configuration not stated)	·	30%	·	·	·
CCCCNC(=S)NCc1ccc2c(c1)cc(C)n2C	?	40µM*	-8%	-1%	4%
CCn1cc(CN2CCN(C(=O)c3ccco3)CC2)ccc1=O	·	95%	·	·	·
CCc1cccc(NC(=O)c2c(-c3ccccc3Cl)noc2C)c1	·	15%	·	·	·
CN1C2C=C3C(C#N)=C(N)C(C#N)(C#N)[C@H](c4c(F)cccc4F)[C@H]3C1CC2 (some centres not stated)	50µM*	22%	-30%	15%	9%
O=C1/C(=C\c2ccc(O)cc2)SC(=S)N1c1cccnc1	32µM*	-21%	10%	-1%	-28%
COc1ccc(OCc2cc(C(=O)N(Cc3nccn3C)C(C)C)no2)c2ccccc12	50µM*	-4%	-4%	-1%	0%
O=C(c1ccc(Cl)cc1)c1oc2ccccc2c1CS(=O)c1ccccc1 (configuration not stated)	?	?	-24%	-4%	45µM*
O=C(Nc1ccc(Cl)cc1)N1CCc2ccccc2C1	?	-14%	8%	0%	79µM*
Cc1ccc(-c2c(C)nn3c(N4CCN(CCO)CC4)cc(C)nc23)cc1	·	-3%	·	·	·
CC(C)(C)n1nnnc1C(C1CC1)N1C(=O)C(=O)c2ccccc21 (configuration not stated)	·	10%	·	·	·
SMILES	G9a inh	12-LOX inh	VDR inhibitor	GRP78 ERSR act	Sfp PPTase inh
CS(=O)(=O)N1CCN(c2ccc(NCc3ccccc3)nn2)CC1	·	-4%	·	·	·
COc1ncccc1-c1cnc2n[nH]c(-c3ccccc3)c2n1	·	34%[176 µM]	·	·	·
CCc1ccc(N2Cc3ccccc3C2)cc1	10µM*	-16%	-17%	-3%	?
CNC(=S)NN(c1ccccc1)c1ccccc1	57%[59 µM]	14%	-30%	-3%	9%
COc1ccc(C2NC(C(=O)O)CS2)cc1COCC(F)(F)F (configuration not stated)	50µM*	?	-15%	-1%	4%
CC1(C)Cc2nc3sc(C(=O)NCCCO)c(N)c3cc2CS1	25µM*	0%	3%	0%	40µM*
Cc1cc(C)c(C#N)c(SCc2cc(=O)oc3cc(O)c(Cl)cc23)n1	·	-24%	·	·	·
CCOC(=O)c1c(NC(=O)C2CC(Cl)=CCC2C(=O)O)sc2c1CCCCC2 (configuration not stated)	45µM*	·	-20%	6%	-12%
COc1cc(NC(=O)CN2CCN(CC(=O)Nc3ccccc3OC)CC2)cc(OC)c1	45µM*	6%	-12%	-1%	11%
CC(C)=CCc1c(O)cc2c(c1O)C(=O)CC(c1ccccc1)O2 (configuration not stated)	·	8%	-4%	-1%	·
CC(C)NC(=O)[C@@H]1C[C@H]1[C@@H](NC(=O)OCc1ccccc1)c1ccccc1	·	·	·	·	21%
CC1(CNCc2ccccc2)COc2ccc(C(=O)Nc3cccc(Cl)c3)cc2N1 (configuration not stated)	·	-19%[176 µM]	·	·	·
CCCCOc1ccc(CNC(=S)N/N=C/c2ccc(OC)c(OC)c2)cc1	-15%[59 µM]	28µM*	16%	-6%	14%
COc1cc(/C=C(\NC(=O)c2ccccc2)C(=O)NC(C(=O)O)c2ccccc2)cc(OC)c1OC (configuration not stated)	40µM*	-5%	-10%	-4%	8%
Cc1noc(C)c1CN(C)Cc1ccc2c(c1)OCO2	·	67%	·	·	·
Cn1nc(C(=O)Nc2ncc(Cc3cccc(C(F)(F)F)c3)s2)c2ccccc2c1=O	·	13%	·	·	·
S=c1[nH]nc(COc2ccc(Cl)cc2)n1Cc1ccccc1	?	-5%	-16%	-4%	26%
O=c1c(Cl)c(N2CCN(S(=O)(=O)c3ccc4ccccc4c3)CC2)cnn1-c1ccccc1	·	2%	·	·	·
CC(C)C1=C2OC(N)=C(C#N)C(C#N)=C2C(C)CC1 (configuration not stated)	?	-7%	11%	-4%	79µM*
COc1cc(OC)cc(C(=O)NC(=S)Nc2ccc3[nH]c(=O)[nH]c3c2)c1	6%	?	-10%	-6%	5%
CSc1nc(-c2ccco2)nn1S(=O)(=O)c1ccc(C)cc1	40µM*	-111%	?	-5%	45µM*
Cc1ccc(NC(=S)NNC(=S)NCc2ccccc2)cc1	?	-4%	50µM*	10%	56µM*
COc1cc(-c2oc3ccc(C)cc3c(=O)c2O)cc(OC)c1OC	2%[59 µM]	-28%	-20%	-4%	·
CCn1cc(CN2CCCC(c3nc(C(C)C)no3)CCNC(=O)CC2)cn1 (configuration not stated)	·	9%	·	·	·
S=C(NCc1ccco1)N1CCN(C/C=C/c2ccccc2)CC1	·	1%	-7%	2%	79µM*
